# Screening data: PubChem BioAssay, Broad Institute
# aSyn UTR act: Activators via SNCA 5'UTR binding, MLPCN; AID 1814; alpha-synuclein 5'UTR reporter, activators screen; 300,000 compounds, 7.1% hits; activity score, % (tested at 7.5 µM), hits read low; in the data active = activity score below about -60%
# * marks the source's active call; other numbers are inactive results. Only a sample is shown.
SMILES,aSyn UTR act
COC(=O)c1cc(NC(=O)/C=C/c2ccccc2)ccc1O,-140.5*
CSc1nnc(NC(=O)c2ccc3c(c2)OCO3)s1,81.4
CCOc1ccc(N/C=C/C(=O)c2ccc(C)cc2)c([N+](=O)[O-])c1,-197.7*
C(=N\Nc1ncnc2nc[nH]c12)/c1cccs1,-68.7*
O=C(N/N=C/c1ccc(O)cc1)Nc1cccc2nsnc12,-72.8*
O=C1CNC(=S)N1c1nc2ccccc2s1,40.7
Nc1ccccc1C(=O)Nc1ccc(Cl)cc1Cl,-119.6*
O=C(Nc1ccc(F)cc1)Nc1cccnc1Cl,-80.6*
COC(=O)Cc1c(C)c2ccc(OC3CCCCC3=O)c(C)c2oc1=O (configuration not stated),-65.1*
CC(C)C1Oc2ccccc2C(=O)N(CC(=O)c2ccc3c(c2)OCCO3)C1=O (configuration not stated),-224.1*
CCc1ccc(-c2cc(C)no2)cc1S(=O)(=O)N1CCN(c2ccccc2)CC1,-73.0*
CC(C)CNS(=O)(=O)c1ccc(C(=O)Nc2ccc3c(c2)OCCO3)cc1,-98.3*
Cc1ccn2c(C(=O)CSc3ccccc3)c(C)nc2c1,-64.7*
Nc1ccc2nc(CCc3ccccc3)[nH]c2c1,-68.0*
CC(=O)Nc1ccc(-c2csc(Nc3ccccn3)n2)cc1,-161.1*
CCOc1ccc(NC(c2ccccn2)c2oc(CO)cc(=O)c2O)cc1 (configuration not stated),-104.4*
CCOC(=O)N1CCC(NC(=O)c2oc3c(F)cccc3c2C)CC1,-62.4*
Cc1ccc(-n2nnc(-c3cc4ccccc4nc3Cl)n2)cc1,-148.2*
COCCn1c(=O)[nH]c2cc(C(=O)Nc3cccc(F)c3)ccc2c1=O,-112.7*
Cc1cc(C(=O)COC(=O)C2=COCCO2)c(C)n1-c1cccc(F)c1,-156.1*
O=C(Nc1ccc(N2CCN(Cc3ccccc3)CC2)cc1)c1ccco1,-86.0*
C=CCOn1c(=O)c(-c2cc3ccccc3o2)[n+]([O-])c2ccccc21,-144.2*
Cc1nnsc1S(=O)c1ccc(Cl)cc1 (configuration not stated),-99.0*
COc1ccc(C(=O)C(OC(=O)c2ccccc2)c2ccccc2)cc1 (configuration not stated),-169.0*
Cc1ccc(N/C(N)=N/c2nc(CSc3nnc(C)s3)cc(=O)[nH]2)c(C)c1,83.5
SMILES,aSyn UTR act
CCC(C)NC(=O)c1cc(Cl)c(NC(=O)C2=C(C)OCCS2)cc1OC (configuration not stated),-62.5*
COc1ccc(-n2cc(-c3ccc(Cl)cc3)[nH]c2=S)cc1,-91.1*
Cc1ccc(/C=N\NC(=O)c2ccc3c(c2)OCO3)o1,-80.6*
Cc1c([N+](=O)[O-])c(C(=O)Nc2ccc3c(c2)OCCO3)nn1C,-140.2*
COC(=O)/C=C1\C(=O)N(c2nc3ccc(OC)cc3s2)C(=S)N1c1ccc(F)cc1,-69.1*
Cc1ccc2nc(N(CCCN(C)C)C(=O)c3ccc4ncsc4c3)sc2c1,-83.5*
Nc1ccc(Oc2ccccc2-c2ccccc2)cc1,104.4
COc1ccc(N2C(=O)c3ccccc3NC23CCCCC3)cc1,-75.6*
CC1=NN(C(N)=S)C(=O)C1N=Nc1ccc(C)cc1C (configuration not stated),-102.5*
O=C(NCc1ccco1)c1cc(-c2ccc3c(c2)OCO3)on1,-96.7*
CC1CN(Cc2csc(-c3ccc(Cl)cc3)n2)CC(C)O1 (configuration not stated),-105.4*
